This is part of a sample that, as a whole, favours compounds with a hit. Of some 83,000 tested, about 20% had one in any assay.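 How to read the values: 0–100, growth inhibition (40 = 60% inhibited); 0, no net growth; -100 to 0, cell death (-40 = 40% of starting cells died; -100 = all dead).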 Activity calls are given as the source filed them. The calls were made as follows: active = growth percent below 10; inactive = the rest.

In one experiment the test system is SK-OV-3 ovarian. Briefly: NCI-60 one-dose screen, 48 h (100 = growth as untreated, 0 = no growth, -100 = all killed). As to conditions: 10 µM unless noted.
Regarding `C=C1C(=O)O[C@H]2[C@H]1CC/C(COC(=O)NCCc1ccc(Br)cc1)=C\CC[C@@]1(C)O[C@@H]21`, the growth is 97.2% (inactive).
The same measure, in the same setting: with `COc1ccc(C(=O)/C=C/c2ccc(/C=C/c3cc(OC)c(OC)c(OC)c3)cc2)cc1` the figure was 102% (inactive).
Same read-out and setting: with `COc1ccc(C2CC(=O)Nc3c2c(C)nn3-c2nc3ccccc3[nH]2)cc1OC` (stereo not drawn) the figure was 17.7% (inactive); with `C=C1C(=O)O[C@H]2[C@H]1CC/C(COC(=O)NCCc1cccc(OC)c1)=C\CC[C@@]1(C)O[C@@H]21`, 90.3% (inactive); with `CCNC(=O)C1CCCN1C(=O)C(CCCN=C(N)N)NC(=O)C(CC(C)C)NC(=O)C(CC(C)C)NC(=O)C(Cc1ccc(O)cc1)NC(=O)C(CO)NC(=O)C(Cc1c[nH]c2ccccc12)NC(=O)C(Cc1cnc[nH]1)NC(=O)C1CCC(=O)N1` (stereo not drawn), 98.2% (inactive).
On the same count and under the same terms, the figure for `CCCCCCCCCCn1cc[n+](C)c1` is 44.5% (inactive); for `Cc1oc2ncnc(Nc3ccccc3)c2c1C(=O)NCCO` it is 100% (inactive).
With `C[C@]12CC[C@@H]3c4cc(O)c(O)cc4CC[C@H]3[C@@H]1CC[C@@H]2O`, the growth is 29.5% (inactive).
On to `O=C1C2=C(C(=O)c3c(O)ccc(O)c31)N(c1cccnc1)Cc1ccccc1O2`, for which the growth was 53.8% (inactive).
The same measure, in the same setting: the figure for `NC(=O)c1cccc(N2Cc3ccccc3OC3=C2C(=O)c2c(O)ccc(O)c2C3=O)c1` is 20.8% (inactive).
Same read-out and setting: the figure for `Nc1cccc2c1CN(C1CCC(=O)NC1=O)C2=O` (stereo not drawn) is 93.1% (inactive); for `COc1ccc2c(c1)C(=O)/C(=C/c1ccc(O)cc1)O2` it is 104% (inactive); for `O=C1NCC(c2cc3ccccc3[nH]c2=O)Nc2ccccc21` (stereo not drawn) it is 89.9% (inactive).
The same measure, in the same setting: with `COC1=CC(c2ccc[nH]2)=N/C1=C\c1[nH]c(C)c(C(=O)CCCCC(=O)NCc2ccccc2)c1C` the figure was 83.3% (inactive).
Turning to `COc1ncc(-c2ccc3ncnc(Nc4cccc(Cl)c4)c3c2)cc1NS(=O)(=O)C1CC1`, the growth is 8.08% (active).
Same read-out and setting: the figure for `C=C1C(=O)O[C@H]2[C@H]1CC/C(COC(=O)NCCc1ccc(OC)cc1)=C\CC[C@@]1(C)O[C@@H]21` is 89.3% (inactive).
Same read-out and setting: the figure for `COc1ccc(C2NC3=C(CCCC3)C(C#N)(C#N)C2(C#N)C#N)cc1` (stereo not drawn) is 99.5% (inactive); for `CCCCCc1c(C)[nH]c(/C=c2\[nH]/c(=C3/C=c4ccccc4=N3)cc2OC)c1C` it is -17.2% (active).
Same read-out and setting: with `Nc1c(C(=O)Nc2cccc(Cl)c2Cl)sc2nc3c(cc12)C(=O)CCC3` the figure was 24.2% (inactive); with `COc1ccc(/C=C/C(=O)/C=C/c2cc3ccc(Cl)cc3[nH]c2=O)cc1`, 91% (inactive); with `N#Cc1c(NC(=O)c2ccc([N+](=O)[O-])o2)[n+]([O-])c2cc(F)c(F)cc2[n+]1[O-]`, 129% (inactive).
With `COc1ccc(/C=C/c2cc(N3CCOCC3)c3cc(F)c(F)cc3n2)cc1OC`, the growth is 55.5% (inactive).
Still for that read-out and setting: the figure for `COc1ccc(/C=C/c2nc(N3CCOCC3)c3nc(Cl)c(Cl)cc3n2)cc1OC` is 105% (inactive).

The test system of a further experiment is IGROV1 ovarian. The experiment is described as above. Particulars: 10 µM unless noted.
Take `O=C(O)c1ccc(-n2cc(CNc3ccc(C(F)(F)F)cc3)c(-c3ccccc3)n2)cc1`: the growth is 111% (inactive).
The same measure, in the same setting: with `Nc1ccc(S(=O)(=O)c2ccc(Cl)cc2)cc1` the figure was 97.3% (inactive); with `C/C(=C\c1csc(C)n1)[C@@H]1C[C@@H]2O[C@]2(C)CCC[C@H](C)[C@H](O)[C@@H](C)C(=O)C(C)(C)[C@@H](O)CC(=O)N1`, -85.5% (active); with `O=C(O)C(=Cc1c2ccccc2cc2ccccc12)C(=O)O`, 111% (inactive).
On the same count and under the same terms, with `O=C(Nc1ccc(I)cc1)c1cc([N+](=O)[O-])ccc1O` the figure was 39.6% (inactive).
Same read-out and setting: the figure for `CCCCCCc1nc2c(c(C)nn2-c2ccccc2)c2c1CCCCC2` is 109% (inactive).
In the case of `COc1ccc(-c2nc3sccn3c2-c2ccnc(NCCCNS(=O)(=O)c3ccc(C)cc3)n2)cc1`, the growth is 33.9% (inactive).
Consider `COc1cccc(-c2nc3sccn3c2-c2ccnc(NCCCNS(=O)(=O)c3ccc(F)cc3)n2)c1`, for which the growth is 34.6% (inactive).
Same read-out and setting: the figure for `C=C1C(=O)O[C@H]2[C@H]1CC/C(Cn1cc(-c3ccsc3)nn1)=C\CC[C@@]1(C)O[C@@H]21` is -16% (active).
Take `CCN(C(=O)c1cc2ccccc2[nH]1)[C@H]1CCC[C@@H](NCc2ccc(OC)cc2)C1`: the growth was 85.4% (inactive).
The same measure, in the same setting: the figure for `O=C1CCC/C=C\C[C@H]2C=CC(=O)/C2=C/C[C@H](C/C=C\CC(F)(F)F)O1` is -25.8% (active); for `CC(CCc1ccccc1)NC(=O)c1n[nH]c(=O)c2ccccc12` (stereo not drawn) it is 3.79% (active); for `CC(C)C[C@H](NC(=O)Cn1ccc(NCc2ccccc2)cc1=O)B(O)O` it is 41.1% (inactive).
Same read-out and setting: with `CCNc1nc(N2CC(=O)Nc3cc(OC)ccc32)c2ccccc2n1` the figure was 14.3% (inactive); with `O=S=Nc1ccc([N+](=O)[O-])cc1`, 103% (inactive).

The test system of the next experiment is OVCAR-3 ovarian. Described as above. Particulars: 10 µM unless noted.
For the molecule `C=C1C(=O)O[C@H]2[C@H]1CC/C(COC(=O)NCCc1ccc(Br)cc1)=C\CC[C@@]1(C)O[C@@H]21`, the growth is -71.8% (active).
Still for that read-out and setting: with `COc1ccc(C(=O)/C=C/c2ccc(/C=C/c3cc(OC)c(OC)c(OC)c3)cc2)cc1` the figure was 41.4% (inactive); with `COc1ccc(C2CC(=O)Nc3c2c(C)nn3-c2nc3ccccc3[nH]2)cc1OC` (stereo not drawn), 83.2% (inactive).
Consider `O=C(O)c1ccc(-n2cc(CNc3ccc(C(F)(F)F)cc3)c(-c3ccccc3)n2)cc1`, for which the growth is 96.1% (inactive).
Take `C=C1C(=O)O[C@H]2[C@H]1CC/C(COC(=O)NCCc1cccc(OC)c1)=C\CC[C@@]1(C)O[C@@H]21`: the growth is -20% (active).
Regarding `Nc1ccc(S(=O)(=O)c2ccc(Cl)cc2)cc1`, the growth was 98.8% (inactive).
The same measure, in the same setting: with `C/C(=C\c1csc(C)n1)[C@@H]1C[C@@H]2O[C@]2(C)CCC[C@H](C)[C@H](O)[C@@H](C)C(=O)C(C)(C)[C@@H](O)CC(=O)N1` the figure was -100% (active).
Same read-out and setting: the figure for `CCNC(=O)C1CCCN1C(=O)C(CCCN=C(N)N)NC(=O)C(CC(C)C)NC(=O)C(CC(C)C)NC(=O)C(Cc1ccc(O)cc1)NC(=O)C(CO)NC(=O)C(Cc1c[nH]c2ccccc12)NC(=O)C(Cc1cnc[nH]1)NC(=O)C1CCC(=O)N1` (stereo not drawn) is 125% (inactive); for `O=C(O)C(=Cc1c2ccccc2cc2ccccc12)C(=O)O` it is 118% (inactive).
The same measure, in the same setting: the figure for `CCCCCCCCCCn1cc[n+](C)c1` is 45.9% (inactive); for `Cc1oc2ncnc(Nc3ccccc3)c2c1C(=O)NCCO` it is 102% (inactive).
`O=C(Nc1ccc(I)cc1)c1cc([N+](=O)[O-])ccc1O`: the growth was 18.3% (inactive).
Still for that read-out and setting: with `C[C@]12CC[C@@H]3c4cc(O)c(O)cc4CC[C@H]3[C@@H]1CC[C@@H]2O` the figure was 11.5% (inactive); with `O=C1C2=C(C(=O)c3c(O)ccc(O)c31)N(c1cccnc1)Cc1ccccc1O2`, -89.5% (active).
The same measure, in the same setting: the figure for `CCCCCCc1nc2c(c(C)nn2-c2ccccc2)c2c1CCCCC2` is 107% (inactive); for `COc1ccc(-c2nc3sccn3c2-c2ccnc(NCCCNS(=O)(=O)c3ccc(C)cc3)n2)cc1` it is 45.4% (inactive).
As for `NC(=O)c1cccc(N2Cc3ccccc3OC3=C2C(=O)c2c(O)ccc(O)c2C3=O)c1`, the growth was -94.2% (active).
Still for that read-out and setting: the figure for `Nc1cccc2c1CN(C1CCC(=O)NC1=O)C2=O` (stereo not drawn) is 108% (inactive); for `COc1ccc2c(c1)C(=O)/C(=C/c1ccc(O)cc1)O2` it is 48.7% (inactive); for `COc1cccc(-c2nc3sccn3c2-c2ccnc(NCCCNS(=O)(=O)c3ccc(F)cc3)n2)c1` it is 37.4% (inactive).
For `O=C1NCC(c2cc3ccccc3[nH]c2=O)Nc2ccccc21` (stereo not drawn), the growth was 111% (inactive).
Still for that read-out and setting: with `COC1=CC(c2ccc[nH]2)=N/C1=C\c1[nH]c(C)c(C(=O)CCCCC(=O)NCc2ccccc2)c1C` the figure was -5.91% (active); with `COc1ncc(-c2ccc3ncnc(Nc4cccc(Cl)c4)c3c2)cc1NS(=O)(=O)C1CC1`, 20.1% (inactive); with `C=C1C(=O)O[C@H]2[C@H]1CC/C(Cn1cc(-c3ccsc3)nn1)=C\CC[C@@]1(C)O[C@@H]21`, -94.8% (active).
Same read-out and setting: the figure for `C=C1C(=O)O[C@H]2[C@H]1CC/C(COC(=O)NCCc1ccc(OC)cc1)=C\CC[C@@]1(C)O[C@@H]21` is -29.6% (active).
On the same count and under the same terms, the figure for `CCN(C(=O)c1cc2ccccc2[nH]1)[C@H]1CCC[C@@H](NCc2ccc(OC)cc2)C1` is 89.6% (inactive).
As to `COc1ccc(C2NC3=C(CCCC3)C(C#N)(C#N)C2(C#N)C#N)cc1` (stereo not drawn), the growth was 43% (inactive).
Still for that read-out and setting: the figure for `Nc1c(C(=O)Nc2cccc(Cl)c2Cl)sc2nc3c(cc12)C(=O)CCC3` is 95.6% (inactive); for `O=C1CCC/C=C\C[C@H]2C=CC(=O)/C2=C/C[C@H](C/C=C\CC(F)(F)F)O1` it is -69.7% (active).
Still for that read-out and setting: with `COc1ccc(/C=C/C(=O)/C=C/c2cc3ccc(Cl)cc3[nH]c2=O)cc1` the figure was 75.4% (inactive); with `N#Cc1c(NC(=O)c2ccc([N+](=O)[O-])o2)[n+]([O-])c2cc(F)c(F)cc2[n+]1[O-]`, 122% (inactive); with `CC(CCc1ccccc1)NC(=O)c1n[nH]c(=O)c2ccccc12` (stereo not drawn), 112% (inactive).
Same read-out and setting: with `CC(C)C[C@H](NC(=O)Cn1ccc(NCc2ccccc2)cc1=O)B(O)O` the figure was -54.5% (active); with `CCNc1nc(N2CC(=O)Nc3cc(OC)ccc32)c2ccccc2n1`, -16.8% (active).
`O=S=Nc1ccc([N+](=O)[O-])cc1`: the growth is 98.3% (inactive).

(Values after PubChem BioAssay (NCI).)
